The results in this text go back to PubChem BioAssay (NCI).

This is part of a sample that, as a whole, favours compounds with a hit. Of some 83,000 tested, about 20% had one in any assay.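 Cell lines were cultured in 96-well plates, exposed to a single compound concentration, and assessed for percent growth 48 hours later.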 Active and inactive are the calls of the source. Rule for the calls: active = growth percent below 10; inactive = the rest.

In the assay the test system is NCI/ADR-RES ovarian. Put plainly: NCI-60 one-dose screen, 48 h (100 = growth as untreated, 0 = no growth, -100 = all killed). The conditions noted are these: 10 µM unless noted.
For the molecule `O=[N+]([O-])c1cc([N+](=O)[O-])c(NN=C(c2ccc(O)cc2)c2ccc(O)cc2)cc1Cl`, the growth is -56.8% (active).

Regarding `Cc1cc(SC#N)ncn1`, the growth was 103% (inactive).

On to `O=C(N/N=C/c1c(Cl)cccc1Cl)c1cccc(Nc2ccnc(C(F)(F)F)c2)c1`, for which the growth is 102% (inactive).

As to `O=[N+]([O-])c1cc([N+](=O)[O-])c(C(F)(F)F)cc1NN=C(c1ccc(O)cc1)c1ccc(O)cc1`, the growth was -19.9% (active).

With `N/C(=N\c1nc2ccccc2[nH]1)NC(=O)Cc1cccc2ccccc12`, the growth was 79.9% (inactive).

Consider `CCN(CC)CCCC(C)Nc1ccnc2cc(Cl)c(SCc3ccccc3)cc12` (stereo not drawn), for which the growth is -18.3% (active).

On to `O=C(Oc1ccc(Cl)cc1[N+](=O)[O-])Oc1ccc(Cl)cc1[N+](=O)[O-]`, for which the growth was 119% (inactive).

`C[C@@H](NC(=O)[C@@H](CC(=O)N1CCC(N2CCCCC2)CC1)N1C(=O)[C@@H](N2C(=O)OC[C@@H]2c2ccccc2)[C@H]1/C=C/c1cccc(Cl)c1)c1ccccc1`: the growth was 98% (inactive).

As to `COc1ccc2c3ccnc(C(F)(F)F)c3n(CCCCN)c2c1`, the growth is 64.9% (inactive).

With `CCOC(=O)c1c[nH]c2cc(OCC3CC3)c(OCC3CC3)cc2c1=O`, the growth is 111% (inactive).

Consider `COc1ccc(-c2nc3ccccn3c2/C=C/C(=O)c2cc(OC)c(OC)c(OC)c2)cc1OC`, for which the growth is -4.39% (active).

For `NC(=S)Cc1ccccc1`, the growth is 105% (inactive).

For `CC(C)C1=NOC(=O)C1=Cc1cn(-c2ccccc2)nc1-c1cccc([N+](=O)[O-])c1`, the growth was 97% (inactive).

As to `O=c1c2c3c(sc2n2cnnc2n1Cc1ccccc1)CCCC3`, the growth was 96.9% (inactive).

Take `COc1cc(C)cc2oc3oc(=O)c(C(=O)c4cc5cc(Br)ccc5o4)cc3c(=O)c12`: the growth is 110% (inactive).

Regarding `COc1ccc(OC)c([N+](=O)[O-])c1C(=O)CNC(C)=O`, the growth was 94.9% (inactive).

Turning to `COc1cc(C(=O)/C=C/c2c(-c3ccc(F)cc3)nc3sccn23)cc(OC)c1OC`, the growth is 10.4% (inactive).

As for `CC(C)c1ccc(C(=O)Nc2nc3ccc(O)cc3s2)cc1`, the growth was 25.7% (inactive).

Regarding `C=C(C)C1CCC2(C(=O)O)CCC3(C)C(CCC4C5(C)CCC(OC(=O)NCc6ccccc6)C(C)(C)C5CCC43C)C12` (stereo not drawn), the growth is 44.8% (inactive).

As for `CCOC(=O)c1ccc2nc(-c3c(C)nn(-c4ccccc4)c3N3CCOCC3)[nH]c2c1`, the growth is 95.9% (inactive).

On to `Nc1nc(SCc2cccc([N+](=O)[O-])c2)c2[nH]cnc2n1`, for which the growth was 97.6% (inactive).

For `COc1ccc2nc3c(cc2c1)C(=O)CC(c1ccccc1)C3` (stereo not drawn), the growth was 13.2% (inactive).

For the molecule `CCCC[C@@H](C=O)NC(=O)[C@H](CC(C)C)NC(=O)[C@H](CC(C)C)NC(=O)OCc1ccccc1`, the growth was -2.88% (active).

As for `O=C(N/N=C/c1ccc([N+](=O)[O-])cc1)c1ccc(Br)o1`, the growth is 99.6% (inactive).

As for `NC1=NC(=O)NC1(c1ccccc1)c1ccccc1`, the growth was 106% (inactive).

For `CSc1nc2sc3cc(Cl)c(Cl)cc3n2c(=N)c1C#N`, the growth was 101% (inactive).

`Cn1c(=O)c(C#N)c(-c2ccco2)n2c(S(=O)(=O)Cc3ccccc3)nnc12`: the growth is 90.4% (inactive).

Take `Nc1ccc2c(c1)Cc1cc(NC(=O)C(F)(F)F)ccc1-2`: the growth was 104% (inactive).

For `NC(=O)c1c(NC(=O)COC(=O)Cc2ccccc2F)sc2c1CCC2`, the growth was 110% (inactive).

As to `Cc1cccc([N+](=O)[O-])c1I`, the growth is 109% (inactive).

In the case of `COc1ccc2nc3ccccc3c(NCCNCCO)c2c1`, the growth is 68.7% (inactive).

Turning to `Cc1cc(NN=C(c2ccc(O)cc2)c2ccc(O)cc2)c([N+](=O)[O-])cc1[N+](=O)[O-]`, the growth is 26.3% (inactive).

For the molecule `N#Cc1c(Cl)nc(SCC2CO2)nc1-c1ccccc1` (stereo not drawn), the growth was 108% (inactive).

For `CCCCCCCCCCCCCCNC(=O)Nc1ccc(Cl)c(Cl)c1`, the growth was -0.731% (active).

For `O=C1NC(=O)c2cc([N+](=O)[O-])cc3cccc1c23`, the growth is 95.9% (inactive).

Consider `CCN(CC)CCSC(=O)C(O)(c1ccccc1)C1CCCC1` (stereo not drawn), for which the growth was 84.5% (inactive).

As for `CCC(Br)(CC)C(=O)c1ccc(OCC(=O)O)c(Cl)c1Cl`, the growth was 99.1% (inactive).

`COc1ccc(C2CC(c3cc(OC)c(OC)c(OC)c3)=NN2C(C)=O)cc1OCC(=O)Nc1nc2ccc(C(F)(F)F)cc2s1` (stereo not drawn): the growth is 63% (inactive).
